Measured values reported in PubChem BioAssay (NCI).
Compounds without any hit were thinned out: in the full panel of roughly 83,000, 20% have a hit.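 Cells were grown in 96-well plates and exposed to the test compound at a single concentration for 48 hours; results are reported as percent growth, with values below 10 considered active.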 Activity calls are given as the source filed them.

Key:
Experiment in all cases: NCI-60 one-dose screen, 48 h (100 = growth as untreated, 0 = no growth, -100 = all killed)
Settings in all cases: 10 µM
DU-145 prostate = tested on: DU-145 prostate
K-562 leukemia = tested on: K-562 leukemia
MALME-3M melanoma = tested on: MALME-3M melanoma
MDA-MB-231 breast = tested on: MDA-MB-231 breast
RXF 393 renal = tested on: RXF 393 renal
SF-268 CNS = tested on: SF-268 CNS
SF-295 CNS = tested on: SF-295 CNS
SF-539 CNS = tested on: SF-539 CNS
UACC-257 melanoma = tested on: UACC-257 melanoma
M14 melanoma = tested on: M14 melanoma

Measured: growth

CC(=O)N(O)c1ccc(/C=C/c2ccccc2)cc1
active: DU-145 prostate 3.54% | RXF 393 renal -11% | SF-295 CNS -26.7% | UACC-257 melanoma -6.82%
inactive: K-562 leukemia 73.3% | MALME-3M melanoma 94% | MDA-MB-231 breast 48.7% | SF-268 CNS 12.4% | SF-539 CNS 33.6% | M14 melanoma 46.2%

O=C(Nc1ccc(OS(=O)(=O)Cc2ccccc2)cc1)C12CC3CC(CC(C3)C1)C2
inactive: DU-145 prostate 87.4% | K-562 leukemia 13.1% | MALME-3M melanoma 91.8% | MDA-MB-231 breast 78.7% | RXF 393 renal 99% | SF-268 CNS 84.6% | SF-295 CNS 60.3% | SF-539 CNS 86.1% | UACC-257 melanoma 99% | M14 melanoma 77.4%

Cc1ccc([P+](Cc2ccc([N+](=O)[O-])cc2)(c2ccc(C)cc2)c2ccc(C)cc2)cc1
active: MALME-3M melanoma -15% | UACC-257 melanoma -14.6%
inactive: DU-145 prostate 78.3% | K-562 leukemia 11.2% | MDA-MB-231 breast 41.6% | RXF 393 renal 67.2% | SF-268 CNS 54.2% | SF-295 CNS 45.2% | SF-539 CNS 69% | M14 melanoma 19%

Nc1ncncc1-c1ccc(F)cc1
inactive: DU-145 prostate 115% | K-562 leukemia 109% | MALME-3M melanoma 112% | MDA-MB-231 breast 127% | RXF 393 renal 109% | SF-268 CNS 112% | SF-295 CNS 100% | SF-539 CNS 95.6% | UACC-257 melanoma 118% | M14 melanoma 107%

CCOC(=O)c1cc(-c2ccccc2)nc(N)n1
inactive: DU-145 prostate 107% | K-562 leukemia 104% | MALME-3M melanoma 111% | MDA-MB-231 breast 97.4% | RXF 393 renal 93.7% | SF-268 CNS 106% | SF-295 CNS 93.8% | SF-539 CNS 94.5% | UACC-257 melanoma 101% | M14 melanoma 108%

Cc1ccc2c3c(cccc13)-c1ccccc1C2=O
inactive: DU-145 prostate 101% | K-562 leukemia 108% | MALME-3M melanoma 110% | MDA-MB-231 breast 95.5% | RXF 393 renal 105% | SF-268 CNS 95.7% | SF-295 CNS 95.1% | SF-539 CNS 97.2% | UACC-257 melanoma 101% | M14 melanoma 98.6%

O=C(COc1ccc(-c2nc3ccccc3[nH]2)cc1)N=Nc1c(O)[nH]c2ccccc12
inactive: DU-145 prostate 101% | K-562 leukemia 44.8% | MALME-3M melanoma 80.9% | MDA-MB-231 breast 84.5% | RXF 393 renal 107% | SF-268 CNS 98.3% | SF-295 CNS 102% | SF-539 CNS 106% | UACC-257 melanoma 110% | M14 melanoma 116%

N=C(N)c1ccc(-c2ccc(-c3ccccc3)s2)cc1F
active: DU-145 prostate -95.5% | K-562 leukemia -70.8% | MALME-3M melanoma -76.7% | MDA-MB-231 breast -82.3% | RXF 393 renal -86.9% | SF-268 CNS -84.6% | SF-295 CNS -77.9% | SF-539 CNS -97.3% | UACC-257 melanoma -84.1% | M14 melanoma -93.1%

O=C(NC1CCN(Cc2ccccc2)CC1)c1cc(-c2ccncc2)nc2ccc(Cl)cc12
inactive: DU-145 prostate 33.2% | K-562 leukemia 13.4% | MALME-3M melanoma 56.9% | MDA-MB-231 breast 42.3% | RXF 393 renal 37.8% | SF-268 CNS 24.4% | SF-295 CNS 14.6% | SF-539 CNS 16.4% | M14 melanoma 16.1%
active: UACC-257 melanoma -1.44%

CC1(C)CNC(=O)N1
inactive: DU-145 prostate 110% | K-562 leukemia 98.1% | MALME-3M melanoma 95.2% | MDA-MB-231 breast 100% | RXF 393 renal 108% | SF-268 CNS 103% | SF-295 CNS 98.7% | SF-539 CNS 98.9% | UACC-257 melanoma 99.8% | M14 melanoma 94.1%

FC(F)(F)c1ccc(-c2ncc(-c3ccc(C(F)(F)F)cc3)c(NCc3cc(C(F)(F)F)cc(C(F)(F)F)c3)n2)cc1
active: SF-295 CNS 9.91%
inactive: DU-145 prostate 69.6% | K-562 leukemia 44.4% | MALME-3M melanoma 75.4% | MDA-MB-231 breast 72.5% | RXF 393 renal 66.6% | SF-268 CNS 69.3% | SF-539 CNS 86.7% | UACC-257 melanoma 87.9% | M14 melanoma 73.8%

COc1ccc(/C=C2\CCC3C(CCCC34OCCO4)C2=O)cc1 (stereo not given)
inactive: DU-145 prostate 87.6% | K-562 leukemia 39.7% | MALME-3M melanoma 70.5% | MDA-MB-231 breast 96% | RXF 393 renal 96.6% | SF-268 CNS 97.2% | SF-295 CNS 107% | SF-539 CNS 88.8% | UACC-257 melanoma 91% | M14 melanoma 95.6%

O=C(NC1CCCC1)c1ccc(N2CCC(NCc3cccc(C(F)(F)F)c3)CC2)cc1
inactive: DU-145 prostate 91.2% | K-562 leukemia 38% | MALME-3M melanoma 70.3% | MDA-MB-231 breast 78.1% | RXF 393 renal 79.1% | SF-268 CNS 90.3% | SF-295 CNS 96.3% | SF-539 CNS 97.6% | UACC-257 melanoma 91.3% | M14 melanoma 77.5%

COc1cc(Nc2ccnc(N3CCN(c4ccnc5cc(Cl)ccc45)CC3)n2)cc(OC)c1
active: K-562 leukemia 2.73% | MALME-3M melanoma -4.19% | RXF 393 renal -18.3% | SF-295 CNS -19.2% | SF-539 CNS -22.1% | UACC-257 melanoma 1.09% | M14 melanoma -3.5%
inactive: DU-145 prostate 34.1% | MDA-MB-231 breast 18.5% | SF-268 CNS 27.7%

Cc1cc(C)c2c(Nc3ncnc4c3sc3nc(C)cc(C)c34)n[nH]c2n1
inactive: DU-145 prostate 113% | K-562 leukemia 93.2% | MALME-3M melanoma 94.2% | MDA-MB-231 breast 99.4% | RXF 393 renal 97.6% | SF-268 CNS 103% | SF-295 CNS 91.3% | SF-539 CNS 100% | UACC-257 melanoma 100% | M14 melanoma 99%

Fc1ccc(Nc2ccnc(N3CCN(c4ccnc5cc(Cl)ccc45)CC3)n2)cc1
inactive: DU-145 prostate 77% | K-562 leukemia 16% | MALME-3M melanoma 52.9% | MDA-MB-231 breast 56% | RXF 393 renal 66.7% | SF-268 CNS 72.4% | SF-295 CNS 39.6% | SF-539 CNS 51.4% | UACC-257 melanoma 61.1% | M14 melanoma 43.4%

CNC(=O)c1cc(Oc2ccc(NC(=O)Nc3ccc(Cl)c(OC(C)C)c3)c(F)c2)ccn1
inactive: DU-145 prostate 76.8% | K-562 leukemia 21.8% | MALME-3M melanoma 38.3% | MDA-MB-231 breast 59.4% | RXF 393 renal 87.6% | SF-268 CNS 58.3% | SF-295 CNS 33.3% | SF-539 CNS 66.9% | UACC-257 melanoma 26.9% | M14 melanoma 36.1%

Cc1nc(N)sc1Sc1nc2ccc(Cl)cc2c(=O)n1-c1ccc(Oc2ccccc2)cc1
inactive: DU-145 prostate 92.5% | K-562 leukemia 74.4% | MALME-3M melanoma 95.1% | MDA-MB-231 breast 89.3% | RXF 393 renal 86.4% | SF-268 CNS 107% | SF-295 CNS 67.8% | SF-539 CNS 93.4% | UACC-257 melanoma 75.7% | M14 melanoma 76.6%

O=C(c1ccc(Cl)cc1)c1no[n+]([O-])c1C(=O)c1ccc(Cl)cc1
active: K-562 leukemia 5.95% | MALME-3M melanoma -76.2%
inactive: DU-145 prostate 94.1% | MDA-MB-231 breast 124% | RXF 393 renal 44.6% | SF-268 CNS 102% | SF-295 CNS 83.8% | SF-539 CNS 98.5% | UACC-257 melanoma 104% | M14 melanoma 92.5%

Cc1ccc(-c2cc(C(=O)Nc3ccc(S(=O)(=O)N4CCCCC4)cc3)[nH]n2)c(O)c1
inactive: DU-145 prostate 64.8% | K-562 leukemia 17.9% | MALME-3M melanoma 74% | MDA-MB-231 breast 56.1% | RXF 393 renal 50.7% | SF-268 CNS 69.9% | SF-295 CNS 62.4% | SF-539 CNS 48.8% | UACC-257 melanoma 52% | M14 melanoma 62.2%

NC1CCC(Nc2nc(NCc3cc(Cl)ccc3O)c3ncn(C4CCCC4)c3n2)CC1 (stereo not given)
active: DU-145 prostate 0.994% | K-562 leukemia -23.3% | MALME-3M melanoma -65.5% | MDA-MB-231 breast -16.7% | RXF 393 renal -58.9% | SF-268 CNS -23.1% | SF-295 CNS -5.72% | SF-539 CNS -62.4% | UACC-257 melanoma -58.9% | M14 melanoma -71.6%

Nc1ccn([C@@H]2O[C@H](COP(=O)(O)O[C@@H]3C[C@H](n4cc(F)c(=O)[nH]c4=O)O[C@@H]3COP(=O)(O)O[C@@H]3C[C@H](n4cc(F)c(=O)[nH]c4=O)O[C@@H]3COP(=O)(O)O[C@@H]3C[C@H](n4cc(F)c(=O)[nH]c4=O)O[C@@H]3COP(=O)(O)O[C@@H]3C[C@H](n4cc(F)c(=O)[nH]c4=O)O[C@@H]3COP(=O)(O)O[C@@H]3C[C@H](n4cc(F)c(=O)[nH]c4=O)O[C@@H]3COP(=O)(O)O[C@@H]3C[C@H](n4cc(F)c(=O)[nH]c4=O)O[C@@H]3COP(=O)(O)O[C@@H]3C[C@H](n4cc(F)c(=O)[nH]c4=O)O[C@@H]3COP(=O)(O)O[C@@H]3C[C@H](n4cc(F)c(=O)[nH]c4=O)O[C@@H]3COP(=O)(O)O[C@@H]3C[C@H](n4cc(F)c(=O)[nH]c4=O)O[C@@H]3COP(=O)(O)O[C@@H]3C[C@H](n4cc(F)c(=O)[nH]c4=O)O[C@@H]3COP(=O)(O)OCCOCCOCCOCCOCCOCCO)[C@H](O)C2O)c(=O)n1 (stereo not given in full)
inactive: DU-145 prostate 41.6% | K-562 leukemia 53.8% | MALME-3M melanoma 64% | MDA-MB-231 breast 91.4% | RXF 393 renal 63.9% | SF-268 CNS 36.8% | SF-539 CNS 10.2% | UACC-257 melanoma 44.7%
active: SF-295 CNS 1.32% | M14 melanoma 9.25%

O=C(Cn1ccc(=O)[nH]c1=O)c1ccc([N+](=O)[O-])o1
inactive: DU-145 prostate 92.3% | K-562 leukemia 83.6% | MALME-3M melanoma 57.8% | MDA-MB-231 breast 111% | RXF 393 renal 118% | SF-268 CNS 105% | SF-295 CNS 92.7% | SF-539 CNS 106% | UACC-257 melanoma 81.5% | M14 melanoma 91.4%

Fc1ccc2[nH]c3c(NCCCN4CCOCC4)ncnc3c2c1
inactive: DU-145 prostate 79.2% | K-562 leukemia 73.9% | MALME-3M melanoma 61.5% | MDA-MB-231 breast 55.6% | RXF 393 renal 60.8% | SF-268 CNS 61.5% | SF-295 CNS 39% | SF-539 CNS 65% | UACC-257 melanoma 107% | M14 melanoma 85.3%

CCOC(=O)c1sc(Nc2ncccn2)nc1-c1ccccn1
inactive: DU-145 prostate 92.3% | K-562 leukemia 108% | MALME-3M melanoma 107% | MDA-MB-231 breast 86.7% | RXF 393 renal 104% | SF-268 CNS 80.6% | SF-295 CNS 84.2% | SF-539 CNS 99.3% | UACC-257 melanoma 100% | M14 melanoma 81.9%

Cc1ccc(/C(CS(=O)(=O)c2ccc(C)cc2)=N\O)cc1
inactive: DU-145 prostate 111% | K-562 leukemia 105% | MALME-3M melanoma 116% | MDA-MB-231 breast 103% | RXF 393 renal 93.6% | SF-268 CNS 108% | SF-295 CNS 90.8% | SF-539 CNS 97.3% | UACC-257 melanoma 97% | M14 melanoma 116%
